Measured values reported in PubChem BioAssay (NCI).
Compounds without any hit were thinned out: in the full panel of roughly 79,000, 15% have a hit. The source made the active and inactive calls. Cut-off read from the data, not from the text of the source: active = growth inhibition above about 70%; inactive = the rest.

What was measured:
[1] = NCI Yeast Anticancer Drug Screen. Data for the rad50 strain (AID 155);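 note: 0% = growth of vehicle-only cultures of the same strain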; conditions: S. cerevisiae rad50 strain growth inhibition; at 50.0 µM; stronger effect = higher value
How it was run: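 Relative growth inhibition (compound vs vehicle) was measured in yeast with a defined repair-gene alteration.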

[2] = NCI Yeast Anticancer Drug Screen. Data for the mec2-1 strain (AID 157); conditions: S. cerevisiae mec2-1 strain, at 50.0 µM, stronger effect = higher value
How it was run: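 Strain: mec2-1 (DNA repair/cell cycle alteration). Compound exposure, then growth measured; inhibition expressed relative to vehicle.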

[3] = NCI Yeast Anticancer Drug Screen. Data for the sgs1 mgt1 strain (AID 161);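 note: 0% = growth of cultures given vehicle only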; conditions: S. cerevisiae sgs1 mgt1 strain, at 50.0 µM, stronger effect = higher value
How it was run: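 Test agents were incubated with a DNA-repair-mutant yeast strain. Growth was then read and compared against vehicle-treated controls.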

[4] = NCI Yeast Anticancer Drug Screen. Data for the cln2 rad14 strain (AID 165);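 note: 0% = growth equal to vehicle treated cultures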; conditions: S. cerevisiae cln2 rad14 strain, at 50.0 µM, stronger effect = higher value
How it was run: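 Compounds are applied to the cln2 rad14 yeast strain, and growth is then compared with that of vehicle-treated cultures to give inhibition.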

[5] = NCI Yeast Anticancer Drug Screen. Data for the bub3 strain (AID 167); conditions: S. cerevisiae bub3 mutant strain, at 50.0 µM, stronger effect = higher value
How it was run: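 Screening used yeast with an engineered genetic alteration affecting cell cycle control. Compound-exposed cultures were compared with vehicle cultures, and reduced growth was taken as inhibition.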

[6] = NCI Yeast Anticancer Drug Screen. Data for the mlh1 rad18 strain (AID 175); conditions: S. cerevisiae mlh1 rad18 strain growth inhibition; at 50.0 µM; stronger effect = higher value
How it was run: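 Read-out is yeast growth inhibition, calculated against vehicle-only controls. The compound was applied to a strain engineered with DNA damage repair alterations.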

Measured: growth inhibition

CCC(CC)CC(=O)OC/C(=N\Nc1ccc([N+](=O)[O-])cc1[N+](=O)[O-])c1ccc(-c2ccccc2)cc1
inactive: [1] -30.9% | [2] 0.15% | [3] -2.85% | [4] -33.8% | [5] -12.2% | [6] -7%

NC(=O)c1cn(C2OC(CO)C(O)C2O)c2nc(N)nc(N)c2c1=O (stereo not drawn)
inactive: [1] 19% | [2] 19.4% | [3] 14.3% | [4] 3.9% | [5] 23.1% | [6] 45.1%

CSc1nc(COC(=O)NC(C)C)c(COC(=O)NC(C)C)n1Cc1ccccc1
inactive: [1] 2.45% | [2] 3.7% | [3] 1.35% | [4] 1.65% | [5] 5.4% | [6] 2.5%
